This is an account of results in PubChem BioAssay (NCI).

Among the test systems are HCT-15 colon; HT29 colon; SNB-75 CNS; SNB-19 CNS; U251 CNS; PC-3 prostate; UACC-62 melanoma; LOX IMVI melanoma; SK-MEL-28 melanoma; EKVX NSCLC; SN12C renal; UO-31 renal; TK-10 renal; ACHN renal; CAKI-1 renal; CCRF-CEM leukemia; MOLT-4 leukemia; SK-MEL-5 melanoma; SK-MEL-2 melanoma; A498 renal.
Assay in all cases: NCI-60 one-dose screen, 48 h (100 = growth as untreated, 0 = no growth, -100 = all killed)
Common to all, as to conditions: 10 µM unless noted

About 83,000 compounds went through this panel and 20% of them were active in at least one assay; those are over-represented in the sample as a whole.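 Values shown are percent growth following 48 h exposure of cells in 96-well plates to a single concentration of compound; below 10 was considered active.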 Unmarked numbers belong to inactive results. Calls of active or inactive are those of the source.

As for `CNCc1cccc2c1OCCCCCCC(C)(O)CC(C)(C)S(=O)(=O)c1ccc(cc1)-c1cnc(N)c(n1)C(=O)N2` (stereo not drawn), the growth is -20.6% (active) with HCT-15 colon; -8.67% (active) with HT29 colon; 84% in the test with SNB-75 CNS; 33% in the test with SNB-19 CNS; -70.9% (active) in the test with U251 CNS; 16% in the test on PC-3 prostate. The growth with UACC-62 melanoma was 1.85% (active); in the test with LOX IMVI melanoma it was -59.4% (active); with SK-MEL-28 melanoma, 13.5%; with EKVX NSCLC, 62.7%; in the test with SN12C renal, 16.6%; with UO-31 renal, 23.7%. Besides, the growth in the test on TK-10 renal is 65.4%; with ACHN renal, 10% (active); with CAKI-1 renal it was 17.6%; with CCRF-CEM leukemia, 4.37% (active); in the test with MOLT-4 leukemia, 2.61% (active).

As for `COc1cc(OC)c(S(N)(=O)=O)cc1C(=O)/C=C/c1ccc(C)cc1`, the growth with HCT-15 colon was 6.96% (active); in the test on HT29 colon, 9.47% (active); with SNB-75 CNS, 1.82% (active); with SNB-19 CNS, 33.3%; in the test with U251 CNS it was 14.5%; with PC-3 prostate it was 19.1%. In addition, the growth is 33.8% in the test with UACC-62 melanoma; 1.84% (active) in the test on LOX IMVI melanoma; 58.7% in the test on SK-MEL-28 melanoma; 45.6% with EKVX NSCLC; 11.4% in the test with SN12C renal; 34.7% in the test with UO-31 renal. Moreover, the growth with TK-10 renal is 25.5%; in the test on ACHN renal it was 29.7%; in the test with CAKI-1 renal, 21.9%; in the test on CCRF-CEM leukemia, 16.7%; in the test on MOLT-4 leukemia, 21.1%.

Regarding `O=C1/C(=C/C=C/c2ccco2)SC(=S)N1c1ccccc1`, the growth in the test with HCT-15 colon was 56.9%; with HT29 colon, 83.6%; in the test with SNB-75 CNS, 101%; in the test with SNB-19 CNS it was 86.3%; in the test with U251 CNS, 49.8%; in the test on PC-3 prostate it was 71.3%. Further, the growth in the test with UACC-62 melanoma is 70.7%; with LOX IMVI melanoma, 26%; with SK-MEL-28 melanoma, 79.9%; in the test on EKVX NSCLC, 81.2%; in the test with SN12C renal it was 79.1%; with UO-31 renal, 42.9%. Also, the growth in the test with TK-10 renal is 95.5%; with ACHN renal, 67.3%; in the test with CAKI-1 renal, 86.8%; in the test on CCRF-CEM leukemia, 41.3%; in the test on MOLT-4 leukemia it was 60.2%.

`O=S(=O)(Nc1cccc2ccccc12)c1ccc(-c2cnc(C3CC3)o2)cc1`: the growth in the test on HCT-15 colon is 14.3%; with HT29 colon it was 16.8%; in the test on SNB-19 CNS, 38.8%; in the test with U251 CNS, 23.8%; with PC-3 prostate, 16.5%; in the test on SK-MEL-5 melanoma it was 7.66% (active). Further, the growth is 37.2% in the test with UACC-62 melanoma; 57.7% in the test with SK-MEL-28 melanoma; 72.3% with SK-MEL-2 melanoma; 43.1% with EKVX NSCLC; 34.3% in the test with SN12C renal; 43.5% in the test on UO-31 renal. Further, the growth is 92.6% in the test on TK-10 renal; 36.9% with ACHN renal; 29.9% in the test on CAKI-1 renal; 17.6% with CCRF-CEM leukemia; 21.8% with MOLT-4 leukemia.

Regarding `COc1ccc(C(=O)c2c(N)c(C#N)cn2-c2ccccc2OC)cc1`, the growth is 26% with HCT-15 colon; 6.81% (active) in the test on HT29 colon; 29.3% with SNB-75 CNS; 29.8% in the test on SNB-19 CNS; 34.2% in the test on U251 CNS; 36.2% in the test on PC-3 prostate. Besides, the growth with UACC-62 melanoma was 23.3%; in the test on LOX IMVI melanoma, 23.8%; with SK-MEL-28 melanoma, 59.2%; with SK-MEL-2 melanoma it was 45.3%; in the test on EKVX NSCLC, 48.2%; in the test on SN12C renal it was 45.1%. The growth with UO-31 renal was 47.9%; in the test with TK-10 renal it was 83.2%; with ACHN renal, 46.7%; in the test with A498 renal, 7.39% (active); with CCRF-CEM leukemia it was 19.9%; in the test with MOLT-4 leukemia, 30.5%.

In the case of `Cc1ccc(C(=O)NN2C(=O)/C(=C/C=C/c3ccco3)SC2=S)cc1`, the growth in the test with HCT-15 colon is 91.6%; in the test on HT29 colon it was 110%; in the test on SNB-75 CNS, 94.5%; in the test on SNB-19 CNS, 94.9%; with U251 CNS it was 98.7%; with PC-3 prostate, 92.2%. Also, the growth in the test with UACC-62 melanoma was 85.3%; in the test with LOX IMVI melanoma, 99.7%; in the test on SK-MEL-28 melanoma, 94.4%; in the test on EKVX NSCLC it was 95.4%; in the test on SN12C renal, 94.7%; with UO-31 renal it was 88.6%. In addition, the growth is 118% in the test on TK-10 renal; 107% with ACHN renal; 91.4% with CAKI-1 renal; 103% in the test with CCRF-CEM leukemia; 40.7% in the test on MOLT-4 leukemia.

For the compound `CCOP(=O)(OCC)OC[C@]12CCC(C)(C)C=C1[C@H]1CC[C@@H]3[C@@]4(C)CC[C@H](OP(=O)(OCC)OCC)C(C)(C)[C@@H]4CC[C@@]3(C)[C@]1(C)CC2`, the growth is -73.3% (active) in the test on HCT-15 colon; -42.4% (active) with HT29 colon; -11.5% (active) in the test on SNB-75 CNS; -12.4% (active) with SNB-19 CNS; -84.9% (active) in the test on U251 CNS; 0.0741% (active) in the test on PC-3 prostate. The growth with UACC-62 melanoma was -29.4% (active); with LOX IMVI melanoma, -90.1% (active); in the test with SK-MEL-28 melanoma it was -31% (active); in the test with SK-MEL-2 melanoma it was -60.9% (active); in the test on EKVX NSCLC it was -10.3% (active); with SN12C renal it was -70.6% (active). The growth in the test with UO-31 renal was -61% (active); with TK-10 renal, -18% (active); in the test with ACHN renal, -8.2% (active); in the test on A498 renal, -8.86% (active); in the test on CCRF-CEM leukemia it was -23.2% (active); with MOLT-4 leukemia, -20.4% (active).

`CN1CCC(n2cc(Nc3ncc4c(=O)n(-c5c(Cl)cccc5Cl)cc(Br)c4n3)cn2)CC1`: the growth is 17.1% with HCT-15 colon; 6.54% (active) with HT29 colon; 17.1% with SNB-75 CNS; 41.7% with SNB-19 CNS; 27.6% in the test on U251 CNS; 51.3% with PC-3 prostate. The growth in the test on UACC-62 melanoma is 77.8%; with LOX IMVI melanoma, 11.9%; in the test with SK-MEL-28 melanoma it was 63.4%; in the test with EKVX NSCLC, 57.4%; in the test on SN12C renal it was 20.7%; in the test on UO-31 renal, 22.2%. Further, the growth with TK-10 renal was 47%; in the test on ACHN renal it was 24%; with CAKI-1 renal it was 20%; in the test on CCRF-CEM leukemia it was 8.75% (active); in the test on MOLT-4 leukemia it was 13%.
